# Methyltransferases – Primary Screen for Target Class Profiling of Small Molecule Inhibitors of Methyltransferases. calls only at 40 µM. actives 3.9% (n = 25,000). purified enzyme, MTase-Glo SAH luminescence; hits give low values; call rule not given here
#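 Each enzyme was assayed with SAM and its substrate. SAH formation detected by MTase-Glo luminescence; single-point 40 uM screen[…].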
# Calls only; . = inactive; + = active, no number; ! = not active in a repeat. The full list was thinned out, with hits kept by preference.
SMILES,Methyltransferases
COc1c2c(c(C)c3c1C(=O)OC3)O[C@@]1(C)C[C@@H](O)[C@]34O[C@](OC)(CC[C@]3(C)[C@H]1C2)OC4(C)C,.
C=Cc1ccc(Cn2nc3n(CC(C)C)c(=O)c4ccc(C(=O)NC5CCCC5)cc4n3c2=O)cc1,.
Cc1nnc(N2CCC3(CCC(=O)N(CCCN(C)C)C3)CC2)c2ccccc12,.
CCc1cccc(NC(=O)Cn2nc3nc(Nc4ccc(C)cc4)ccn3c2=O)c1,.
COc1cc(O)cc(C)c1C(=O)O[C@@H]1[C@H](O)[C@@H](CO)O[C@H]1n1ccc(=O)[nH]c1=O,.
C[C@H]1c2cccc(O)c2C(O)=C2C(=O)[C@]3(O)C(O)=C(C(N)=O)C(=O)[C@@H](N(C)C)[C@@H]3[C@@H](O)[C@@H]21,+
C/C=C/CCC1Cc2cc(O)c(CCCC)c(O)c2C(=O)O1 (stereo not drawn),.
CC(=O)NC[C@H]1CN(c2ccc(N3CCSCC3)c(F)c2)C(=O)O1,.
CN1C(=O)c2cc(C(=O)Nc3cccc(Cl)c3)nn2CC1(C)C(=O)NC1CCCCC1 (stereo not drawn),.
O=C(c1ccccc1)c1ccc2nc(NC(=O)c3csc(C4CCN(c5ncnc6ccsc56)CC4)n3)[nH]c2c1,+
CCCCN1C(=O)CSc2c(c3ccccc3n2C)C1C(=O)NCCC(C)C (stereo not drawn),.
CN(C)CCOC(C)(c1ccccc1)c1ccc(Cl)cc1 (stereo not drawn),+
COc1ccccc1CN1C(=O)c2nc3ccccc3n2CC1(C)C(=O)NC1CCCC(C)C1C (stereo not drawn),.
CNCCC(c1cccs1)c1ccc(O)c2ccccc12 (stereo not drawn),+
Cc1nc(N2CCCC2)nc(N2CCC3(CC2)OCCCC3O)c1C (stereo not drawn),.
CN(C)CCO[C@H]1C[C@@H](O)C12CCN(C(=O)Cc1ccc3ccccc3c1)CC2,.
CC(C)(C)c1cc2n(n1)CC(C)(C(=O)NC1CCCCCC1)N(Cc1ccc(F)cc1)C2=O (stereo not drawn),.
Cc1cccc(N2CCN(C(=O)c3ccc4c(=O)[nH]c5c(C(=O)NC(C)C)sc(=S)n5c4c3)CC2)c1C,+
CC1(C(=O)NC2CCCCC2)Cn2c(nc3ccccc32)C(=O)N1CCc1ccccc1 (stereo not drawn),.
CO[C@@H]1CC[C@H](OC[C@]2(COC(=O)c3ccc(C)[nH]3)[C@H](OC(C)=O)CC[C@@]3(C)[C@@H]4CC=C(C)[C@@H](C5=C(O)C(=O)OC5O)[C@]4(C)CC[C@@H]32)O[C@H]1C (stereo partly drawn),.
CC1=CC(=O)CC(C)(CO)C1(O)/C=C/C(C)O[C@@H]1O[C@H](CO)[C@@H](O)[C@H](O)[C@H]1O (stereo partly drawn),.
CC1(C)CC[C@]2(C(=O)O[C@@H]3O[C@H](CO)[C@@H](O)[C@H](O)[C@H]3O)CC[C@]3(C)C(=CCC4[C@@]5(C)C[C@@H](O)[C@H](O)[C@@](C)(CO)C5[C@H](O)C[C@]43C)C2[C@@H]1O (stereo partly drawn),+
Cc1nc(-c2cccnc2)ncc1C(=O)N1CCC2(CC1)CC(=O)N(C)C2,.
COc1ccc(OC)c(-c2ccc(NC(=O)c3ccncc3F)cc2)c1,.
CCCN1C(=O)c2c(C(=O)NCCN3CCOCC3)ncn2CC1(C)C(=O)NCc1ccc(C)cc1 (stereo not drawn),.
SMILES,Methyltransferases
COc1cc2nc(N3CCCN(C)CC3)nc(NC3CCN(Cc4ccccc4)CC3)c2cc1OC,+
CCc1cc2c(cc3n2CC(C)(C(=O)NC2CCCCC2)N(Cc2ccc(C)cc2)C3=O)s1 (stereo not drawn),.
Cn1cc(-c2ccncc2)cc1C(=O)N1CCN(c2ccc(F)cc2)CC1,.
O=C(NCc1cccc(C(F)(F)F)c1)C1(CCO)CC12CCN(c1ncccn1)CC2 (stereo not drawn),.
COc1ccc(OC)c(S(=O)(=O)NCC2CNCCOC2)c1 (stereo not drawn),.
OC(CCN1CCCCC1)(c1ccccc1)C1CC2C=CC1C2 (stereo not drawn),.
C[C@@H]1O[C@@H](O[C@H]2[C@@H]3C=CO[C@@H](O[C@@H]4O[C@H](CO)[C@@H](O)[C@H](O)[C@H]4O)[C@@H]3[C@@]3(CO)O[C@@H]23)[C@H](O)[C@H](OC(=O)/C=C/c2ccc(O)cc2)[C@H]1OC(=O)/C=C/c1ccc(O)cc1,.
CC1(C(=O)NC2CCCCCCC2)Cn2c(ccc2-c2ccco2)C(=O)N1Cc1ccccc1Cl (stereo not drawn),.
O=C(N[C@@H]1CN(C(=O)Cn2c(=O)oc3ccccc32)CC[C@@H]1CO)c1ccccc1,.
O=S(=O)(O)c1ccc2cc(N=Nc3cc(S(=O)(=O)O)c4cccnc4c3O)ccc2c1,.
CC(=O)O[C@@H]1[C@@H](O)[C@H](C)O[C@@H](O[C@H]2[C@@H]3C=CO[C@@H](O[C@@H]4O[C@H](CO)[C@@H](O)[C@H](O)[C@H]4O)[C@@H]3[C@@]3(CO)O[C@@H]23)[C@@H]1OC(=O)/C=C/c1ccccc1,.
Oc1ccc2ccccc2c1SSc1c(O)ccc2ccccc12,+
CN(C)[C@@H]1C[C@@H](CO)N(C(=O)c2csc3nc(-c4ccccc4Cl)cn23)C1,.
CN(C)c1ccc(Nc2nc(N)n(C(=O)c3c(F)cccc3F)n2)cc1,.
C=CCn1c(=O)c2ccc(C(=O)NC(C)C)cc2n2c(=O)[nH]nc12,.
Oc1cccc(Nc2ccnc3[nH]c4ccccc4c23)c1,+

# High-throughput results (PubChem BioAssay)
